Test [1] can be described thus: Wnt pathway potentiators raising nuclear beta-catenin – imaging, WNT3A-conditioned medium, mouse C2C12, NPC library, primary screen (AID 1117326; in the data active means nuclear beta-catenin stimulation mostly above about 4.2%, no sharp cut-off; inactive means mostly below about 10%; further: reference of the scale not given here). As to conditions: stronger effect = higher value.
Test [2] in a line: stimulators of insulin release from INS-1E, primary screen, cell-based, 5 mM glucose, NPC library (AID 1117329). Further: reference of the scale not given here. As to conditions: rat INS-1E insulin secretion, at 10 µM, stronger effect = higher value.
Test [3] in a line: growth inhibition of GSK3B-pretreated HCT116 cells – cell-based, CellTiter-Glo, 0.2 to 20 µM (AID 1117336;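 active means compounds lowering colon cancer cell viability after pretreatment blocking the GSK3B kinase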). As to conditions: HCT116 viability after GSK3B inhibitor, at 20 µM, stronger effect = higher value. For orientation: Cellular ATP, detected with luciferase, serves as a proxy for viable cell number.
Test [4] in a line: inhibition of endothelial tube formation, primary screen, imaging, VEGF stimulated, CD31 staining, tube area, NPC library (AID 1117340;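 active means compound that reduces growth-factor-driven endothelial tube area in a mixed cell culture, no cutoff stated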). The following applies: VEGF-stimulated ADSC/ECFC co-culture, at 10 µM, stronger effect = higher value.
Test [5] in a line: GLP1 release stimulators, primary, NCI-H716, NPC library (AID 1117341;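 active means compound raises GLP1 secretion from the human gut endocrine cells, with no numeric limit stated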; further: reference of the scale not given here). As to conditions: NCI-H716 cells, at 10 µM, stronger effect = higher value.
Test [6] in a line: HCT116 colon cancer cell growth inhibition, primary screen, CellTiter-Glo luminescence, NPC library (AID 1117342;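 active means compounds that lower survival of HCT116 colon cancer cells in the luminescence readout, no numeric limit stated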). The following applies: at 20 µM (top of the series).
Test [7] can be described thus: reduced SW480 viability measured with CellTiter-Glo, NPC library, primary (AID 1117343;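 active means compounds that lower viability of the colon cancer cells in the luminescence readout, with no numeric limit stated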). As to conditions: CellTiter-Glo luminescence; at 20 µM (top of the series).
The nature of test [8]: NPC library primary testing for decreased DLD-1 cell viability via CellTiter-Glo (AID 1117346;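 active means compounds that lower survival of DLD-1 colon cancer cells in the luminescence readout, no cutoff given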). The following applies: DLD-1 viability, CellTiter-Glo luminescence; at 20 µM (top of the series).

SMILES strings stand for the structures. Calls of active or inactive are those of the source.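 How the source made its calls, unless noted: active means compound raises insulin release from rat beta cells at 5 mM glucose, no numeric limit stated; inactive means the rest.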

Take `C[C@H]1C[C@H](O)c2ccsc2S1(=O)=O`: the nuclear beta-catenin stimulation in test [1] (at 10 µM) is 0.6% (inactive); in test [1] (stimulation, at 2 µM), 2.7%. Further, in test [2], the insulin secretion stimulation was -0.8% (inactive). Besides, the viability decrease in test [3] was -1.3% (inactive). For the same molecule, the tube area decrease in test [4] was 1.2% (inactive). Moreover, the GLP1 secretion stimulation in test [5] was 1% (inactive). Moreover, the inhibition of viability in test [6] is 4.1% (active). For the same molecule, the viability decrease (inhibition) in test [7] was -6.2% (inactive); in test [8] it was -4% (inactive).
As to `Nc1nnnn1-c1ccccc1`, the nuclear beta-catenin stimulation in test [1] (at 10 µM) was -0.2% (inactive); in test [1] (stimulation, at 2 µM) it was 0.5%. The insulin secretion stimulation in test [2] is -1.6% (inactive). The viability decrease in test [3] is -7.65% (inactive). In addition, the tube area decrease in test [4] is -14.5% (inactive). Also, in test [5], the GLP1 secretion stimulation is 2.4% (inactive). In test [6], the inhibition of viability is 5.4% (inactive). Also, the values for the viability decrease (inhibition) in test [7] and in test [8] were 56.4% (active) and -1.05% (inactive), respectively.
As for `NC[C@H]1O[C@H](O[C@H]2[C@@H](O)[C@@H](O[C@H]3O[C@H](CO)[C@@H](O)[C@H](N)[C@@H]3O)[C@H](N)C[C@@H]2N)[C@H](N)C[C@H]1O`, the nuclear beta-catenin stimulation in test [1] (at 10 µM) is 0.2% (inactive); in test [1] (stimulation, at 2 µM), 1.4%. In addition, the insulin secretion stimulation in test [2] is -1.2% (inactive). Moreover, in test [3], the viability decrease was -19.7% (inactive). Also, in test [4], the tube area decrease is -1.5% (inactive). The GLP1 secretion stimulation in test [5] is -0.3% (inactive). Further, the inhibition of viability in test [6] is -0.2% (inactive). Further, the viability decrease (inhibition) in test [7] is 39.1% (inactive); in test [8], -15.9% (inactive).
For `CCOC(=O)NNc1ccc(N(CC)CC(C)O)nn1` (stereo unspecified), the nuclear beta-catenin stimulation in test [1] (at 10 µM) is -1.1% (inactive); in test [1] (stimulation, at 2 µM), 0.1%. Also, the insulin secretion stimulation in test [2] was 0.3% (inactive). Besides, the viability decrease in test [3] was -1% (inactive). Besides, the tube area decrease in test [4] is -17.2% (inactive). For the same molecule, the GLP1 secretion stimulation in test [5] is 1.1% (inactive). Further, the inhibition of viability in test [6] is 6.1% (inactive). The values for the viability decrease (inhibition) in test [7] and in test [8] were 2.6% (inactive) and 1% (inactive), respectively.
For the molecule `O=C1C(c2[nH]c3ccc(S(=O)(=O)O)cc3c2O)=Nc2ccc(S(=O)(=O)O)cc21`, the nuclear beta-catenin stimulation in test [1] (at 10 µM) was -1.7% (inactive); in test [1] (stimulation, at 2 µM), -0.3%. Moreover, the insulin secretion stimulation in test [2] is 5.5% (inactive). For the same molecule, in test [3], the viability decrease is 23.1% (inactive). In addition, in test [4], the tube area decrease was -3.9% (inactive). Further, the GLP1 secretion stimulation in test [5] is 3% (inactive). Besides, the inhibition of viability in test [6] is 11.5% (inactive). The results for the viability decrease (inhibition) in test [7] and in test [8] were 13.9% (inactive) and 7% (inactive), respectively.
Take `CC1(C)OC[C@@H]2O[C@@]3(C(=O)O)OC(C)(C)O[C@H]3[C@@H]2O1`: the nuclear beta-catenin stimulation in test [1] (at 10 µM) was -1.7% (inactive); in test [1] (stimulation, at 2 µM), -0.3%. In test [2], the insulin secretion stimulation is 4.8% (inactive). In test [3], the viability decrease was -3% (inactive). In addition, the tube area decrease in test [4] is -12.4% (inactive). In test [5], the GLP1 secretion stimulation is -3.6% (inactive). Moreover, in test [6], the inhibition of viability is -1.6% (inactive). Also, the viability decrease (inhibition) in test [7] was 26.9% (inactive); in test [8], 0.3% (inactive).
On to `Nc1ncnc2c1ncn2CCOCP(=O)(O)O`, for which the nuclear beta-catenin stimulation in test [1] (at 10 µM) was -0.6% (inactive); in test [1] (stimulation, at 2 µM) it was 0.1%. For the same molecule, in test [2], the insulin secretion stimulation was -2% (inactive). In test [3], the viability decrease is -1.45% (inactive). Moreover, in test [4], the tube area decrease was 11.2% (inactive). Besides, the GLP1 secretion stimulation in test [5] is 4% (inactive). In addition, in test [6], the inhibition of viability is -1.5% (inactive). Further, the viability decrease (inhibition) in test [7] was 27.9% (inactive); in test [8], 6.8% (inactive).
For the molecule `CC(C)C[C@@H](N)C(=O)O`, the nuclear beta-catenin stimulation was 3.4% (inactive) in test [1] (at 10 µM) and 1.7% in test [1] (stimulation, at 2 µM). Further, the insulin secretion stimulation in test [2] was -0.8% (inactive). The viability decrease in test [3] is -7.15% (inactive). In addition, in test [4], the tube area decrease is 11.2% (inactive). For the same molecule, the GLP1 secretion stimulation in test [5] was 0.3% (inactive). For the same molecule, the inhibition of viability in test [6] is 9.1% (inactive). Also, the values for the viability decrease (inhibition) in test [7] and in test [8] were 3.6% (inactive) and -1.8% (inactive), respectively.
`O=C(CO)[C@@H](O)[C@H](O)[C@@H](O)CO`: the nuclear beta-catenin stimulation in test [1] (at 10 µM) was -1.8% (inactive); in test [1] (stimulation, at 2 µM) it was -0.9%. Moreover, the insulin secretion stimulation in test [2] is 3% (inactive). The viability decrease in test [3] was -1.5% (inactive). Also, the tube area decrease in test [4] was -29.2% (inactive). Besides, in test [5], the GLP1 secretion stimulation was -2.6% (inactive). In test [6], the inhibition of viability is 8.2% (inactive). In addition, the viability decrease (inhibition) in test [7] is 4.9% (inactive); in test [8] it was 3.2% (inactive).
For the molecule `CCCCC(CC)COC(=O)/C=C/c1ccc(OC)cc1` (stereo unspecified), the nuclear beta-catenin stimulation is -1.6% (inactive) in test [1] (at 10 µM) and -0.8% in test [1] (stimulation, at 2 µM). The insulin secretion stimulation in test [2] was 2.6% (inactive). The viability decrease in test [3] was 5.9% (inactive). The tube area decrease in test [4] is 3.3% (inactive). Moreover, the GLP1 secretion stimulation in test [5] is 0.8% (inactive). Further, the inhibition of viability in test [6] was 15.9% (inactive). Besides, the viability decrease (inhibition) is -7.2% (inactive) in test [7] and 3.7% (inactive) in test [8].
With `O=C(Nc1ccc(Cl)c(Cl)c1)C1CC1`, the nuclear beta-catenin stimulation was 0.1% (inactive) in test [1] (at 10 µM) and 0.9% in test [1] (stimulation, at 2 µM). Also, the insulin secretion stimulation in test [2] was 2.2% (inactive). Also, in test [3], the viability decrease is 25.6% (inactive). Moreover, the tube area decrease in test [4] is 24.7% (inactive). The GLP1 secretion stimulation in test [5] is -0.1% (inactive). In addition, in test [6], the inhibition of viability was 43.4% (inactive). Also, the viability decrease (inhibition) in test [7] is 25.2% (inactive); in test [8], 9.7% (inactive).
In the case of `N#CCC(=O)NN`, the nuclear beta-catenin stimulation is 0.4% (inactive) in test [1] (at 10 µM) and 2.7% in test [1] (stimulation, at 2 µM). The insulin secretion stimulation in test [2] is -0.7% (inactive). For the same molecule, the viability decrease in test [3] was 4.45% (inactive). Also, in test [4], the tube area decrease is 0.1% (inactive). Moreover, the GLP1 secretion stimulation in test [5] is -0.8% (inactive). Besides, the inhibition of viability in test [6] was 1.9% (inactive). Also, the viability decrease (inhibition) was 13.4% (inactive) in test [7] and 4.5% (inactive) in test [8].
`c1ccc2c(c1)CCc1ccccc1N2`: the nuclear beta-catenin stimulation in test [1] (at 10 µM) is 0.8% (inactive); in test [1] (stimulation, at 2 µM), 2.8%. The insulin secretion stimulation in test [2] is 0.55% (inactive). Besides, in test [3], the viability decrease is 8.3% (inactive). For the same molecule, in test [4], the tube area decrease is -22.5% (inactive). Also, in test [5], the GLP1 secretion stimulation is 2% (inactive). Also, the inhibition of viability in test [6] was -2.9% (inactive). Moreover, the values for the viability decrease (inhibition) in test [7] and in test [8] were -16.7% (inactive) and -6.2% (inactive), respectively.
Consider `CC(CSC(=O)c1ccccc1)C(=O)N1C[C@@H](Sc2ccccc2)C[C@H]1C(=O)O` (stereo partly specified), for which the nuclear beta-catenin stimulation in test [1] (at 10 µM) is -1% (inactive); in test [1] (stimulation, at 2 µM), -0.2%. Further, in test [2], the insulin secretion stimulation is 6.4% (inactive). Moreover, the viability decrease in test [3] was -18.3% (inactive). Also, in test [4], the tube area decrease is -27% (inactive). The GLP1 secretion stimulation in test [5] is -4% (inactive). Besides, the inhibition of viability in test [6] was 6.5% (inactive). Also, the viability decrease (inhibition) in test [7] is 47.6% (inactive); in test [8] it was 27.7% (inactive).

These data come from PubChem BioAssay.
